This passage reports Potency and activity change, negative = cytotoxicity results from PubChem BioAssay (NCATS).

Each structure is given as a SMILES string. Results filed as inconclusive are left out. Unmarked numbers belong to inactive results. The source made the active and inactive calls. Calls follow the shape of the dose curve; as a rule, active = well fitted cell-killing curve with a large enough effect; inconclusive = small, poorly fitted or top-dose-only effect, or effect the other way; inactive = flat fitted curve, though single readings scatter.
% is scaled to controls: 0 for no effect and ±100 for the full control effect; potency is read from the fitted curve at half-maximal effect.

The test system of the experiment is PA-1. Put plainly: Primary qHTS to identify gynecologic anti-cancer compounds using libraries of approved drugs and bioactive compounds (AID 1345084). Also: nearly all actives have a fitted effect of over 55% in size. Particulars: Gynecologic cancer cell panel viability, ATPlite luminescence, 48 h; series mostly up to 57.5 µM. The essentials: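 ATP-based viability (ATPlite), 1,000 cells/well, 16 h pre-incubation, 48 h compound at 37 C, 5% CO2, 15 min RT before read.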
In general terms: qHTS replaces the single test concentration by a dilution series.
Take `C=CC(=O)Nc1cc2c(Nc3ccc(F)c(Cl)c3)ncnc2cc1OCCCN1CCOCC1`: the Potency result was “inactive”.

Turning to `Cc1ccc(C(=O)Nc2ccc(CN3CCN(C)CC3)c(C(F)(F)F)c2)cc1C#Cc1cnc2cccnn12`, the Potency was 8.91 µM (active).

On to `O=C(Nc1ncc(-c2cc(C(F)F)nn2-c2c(Cl)cccc2Cl)s1)C1CC1`, for which the Potency is 1.78 µM (active).

Turning to `CCNC(=O)Nc1ccc2ncc(Nc3ccc(C)cc3)nc2n1`, the Potency result is “inactive”.

Regarding `Nc1ncnc2c1c(-c1cnc3[nH]ccc3c1)nn2C1CCCC1`, the Potency was 8.91 µM (active).

Take `COc1ccc(C(=O)CC2(O)C(=O)Nc3c(Cl)ccc(Cl)c32)cc1` (stereo not given): the Potency was 8.91 µM (active).

Consider `CC1(O)CC(c2nc(-c3ccc4ccc(-c5ccccc5)nc4c3)c3c(N)nccn23)C1` (stereo not given), for which the Potency entry is “inactive”.

`CC(=O)Nc1sc2c(c1-c1nc3ccccc3s1)CNC2`: the Potency is 31.6 µM (active).

Regarding `Cc1cn(-c2cc(NC(=O)c3ccc(C)c(Nc4nccc(-c5cccnc5)n4)c3)cc(C(F)(F)F)c2)cn1`, the Potency is 12.6 µM (active).

Consider `Nc1nc(Nc2ccc(S(N)(=O)=O)cc2)nn1C(=O)c1c(F)cccc1F`, for which the Potency was 28.2 µM (active).

For the compound `CC(=O)c1c(C)c2cnc(Nc3ccc(N4CCNCC4)cn3)nc2n(C2CCCC2)c1=O`, the activity change, negative = cytotoxicity is -9.61% [at 6.55 µM].

Regarding `OCc1ccc(-c2ccc(-c3ccc(CO)s3)o2)s1`, the Potency was 0.355 µM (active).

Regarding `Cc1nc(N)ncc1-c1nc(N2CCOCC2)c2sc(C(C)(C)O)cc2n1`, the Potency was 7.94 µM (active).

For the compound `Cc1cc(C(=O)N2CCN(c3cccc(Cl)c3)CC2)n(-c2ccccc2)n1`, the Potency is 5.01 µM (active).

`CC(=O)Nc1nc(C)c(-c2ccc(Cl)c(S(=O)(=O)NCCO)c2)s1`: the Potency was 15.8 µM (active).
